Assay results published in the supplement of paper PMC4466140.

target: AgAbp1; test: SPOT peptide array binding signal intensity (averaged, normalized) (arbitrary units (background-subtracted, floor 0; scale differs between SH3 domains)); higher = stronger binding of the SH3 domain to the peptide
Summary of the method: (§1)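 SH3 domains from four yeast species were expressed as GST fusions in E. coli BL21(DE3) and purified on glutathione Sepharose. Each was incubated at 10 μg/ml overnight at 4°C in TBS-based blocking buffer on cellulose membranes bearing synthetic 15-mer peptides, in which serines replaced cysteines. Bound protein was detected with anti-GST antibody, an HRP anti-mouse secondary and luminol, then imaged and quantified with Genespotter. The binding signal is the normalized, background-subtracted spot intensity averaged over replicates, in arbitrary units that are not the same from one domain to another.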

Binder	SPOT peptide array binding signal intensity
ALRRRLPVTRSKINW	348

target: AgBbc1; test: as above
Summary of the method: as §1

Binder	SPOT peptide array binding signal intensity
ALRRRLPVTRSKINW	122

target: AgBem1-D1; test: as above
Summary of the method: as §1

Binder	SPOT peptide array binding signal intensity
ALRRRLPVTRSKINW	140

target: AgBzz1-D1; test: as above
Summary of the method: as §1

Binder	SPOT peptide array binding signal intensity
ALRRRLPVTRSKINW	43

target: AgBzz1-D2; test: as above
Summary of the method: as §1

Binder	SPOT peptide array binding signal intensity
ALRRRLPVTRSKINW	60

target: AgCyk3; test: as above
Summary of the method: as §1

Binder	SPOT peptide array binding signal intensity
ALRRRLPVTRSKINW	9.5

target: AgFus1; test: as above
Summary of the method: as §1

Binder	SPOT peptide array binding signal intensity
ALRRRLPVTRSKINW	583

target: AgHof1; test: as above
Summary of the method: as §1

Binder	SPOT peptide array binding signal intensity
ALRRRLPVTRSKINW	71.8

target: AgHse1; test: as above
Summary of the method: as §1

Binder	SPOT peptide array binding signal intensity
ALRRRLPVTRSKINW	1170

target: AgLsb1; test: as above
Summary of the method: as §1

Binder	SPOT peptide array binding signal intensity
ALRRRLPVTRSKINW	9.75

target: AgLsb4; test: as above
Summary of the method: as §1

Binder	SPOT peptide array binding signal intensity
ALRRRLPVTRSKINW	189

target: AgMyo5; test: as above
Summary of the method: as §1

Binder	SPOT peptide array binding signal intensity
ALRRRLPVTRSKINW	≤ 0

target: AgNbp2; test: as above
Summary of the method: as §1

Binder	SPOT peptide array binding signal intensity
ALRRRLPVTRSKINW	346

target: AgRvs167; test: as above
Summary of the method: as §1

Binder	SPOT peptide array binding signal intensity
ALRRRLPVTRSKINW	19.5

target: AgSho1; test: as above
Summary of the method: as §1

Binder	SPOT peptide array binding signal intensity
ALRRRLPVTRSKINW	79

target: AgSla1-D1-D2; test: as above
Summary of the method: as §1

Binder	SPOT peptide array binding signal intensity
ALRRRLPVTRSKINW	840

target: AgSla1-D3; test: as above
Summary of the method: as §1

Binder	SPOT peptide array binding signal intensity
ALRRRLPVTRSKINW	5.5

target: CaAbp1-D1; test: as above
Summary of the method: as §1

Binder	SPOT peptide array binding signal intensity
ALRRRLPVTRSKINW	1340

target: CaAbp1-D2; test: as above
Summary of the method: as §1

Binder	SPOT peptide array binding signal intensity
ALRRRLPVTRSKINW	526

target: CaBbc1; test: as above
Summary of the method: as §1

Binder	SPOT peptide array binding signal intensity
ALRRRLPVTRSKINW	302

target: CaBem1-D1; test: as above
Summary of the method: as §1

Binder	SPOT peptide array binding signal intensity
ALRRRLPVTRSKINW	35

target: CaBzz1-D1; test: as above
Summary of the method: as §1

Binder	SPOT peptide array binding signal intensity
ALRRRLPVTRSKINW	104

target: CaBzz1-D2; test: as above
Summary of the method: as §1

Binder	SPOT peptide array binding signal intensity
ALRRRLPVTRSKINW	151

target: CaCyk3; test: as above
Summary of the method: as §1

Binder	SPOT peptide array binding signal intensity
ALRRRLPVTRSKINW	53.5

target: CaFus1; test: as above
Summary of the method: as §1

Binder	SPOT peptide array binding signal intensity
ALRRRLPVTRSKINW	1200

target: CaHof1; test: as above
Summary of the method: as §1

Binder	SPOT peptide array binding signal intensity
ALRRRLPVTRSKINW	1

target: CaHse1; test: as above
Summary of the method: as §1

Binder	SPOT peptide array binding signal intensity
ALRRRLPVTRSKINW	60

target: CaLsb1; test: as above
Summary of the method: as §1

Binder	SPOT peptide array binding signal intensity
ALRRRLPVTRSKINW	1.5

target: CaLsb4; test: as above
Summary of the method: as §1

Binder	SPOT peptide array binding signal intensity
ALRRRLPVTRSKINW	195

target: CaMyo5; test: as above
Summary of the method: as §1

Binder	SPOT peptide array binding signal intensity
ALRRRLPVTRSKINW	5.5

target: CaNbp2; test: as above
Summary of the method: as §1

Binder	SPOT peptide array binding signal intensity
ALRRRLPVTRSKINW	712

target: CaRvs167; test: as above
Summary of the method: as §1

Binder	SPOT peptide array binding signal intensity
ALRRRLPVTRSKINW	48.5

target: CaRvs167-3; test: as above
Summary of the method: as §1

Binder	SPOT peptide array binding signal intensity
ALRRRLPVTRSKINW	197

target: CaSho1; test: as above
Summary of the method: as §1

Binder	SPOT peptide array binding signal intensity
ALRRRLPVTRSKINW	1180

target: CaSla1-D1-D2; test: as above
Summary of the method: as §1

Binder	SPOT peptide array binding signal intensity
ALRRRLPVTRSKINW	491

target: CaSla1-D3; test: as above
Summary of the method: as §1

Binder	SPOT peptide array binding signal intensity
ALRRRLPVTRSKINW	11.5

target: ScAbp1; test: as above
Summary of the method: as §1

Binder	SPOT peptide array binding signal intensity
ALRRRLPVTRSKINW	59

target: ScBbc1; test: as above
Summary of the method: as §1

Binder	SPOT peptide array binding signal intensity
ALRRRLPVTRSKINW	45.5

target: ScBem1-D1; test: as above
Summary of the method: as §1

Binder	SPOT peptide array binding signal intensity
ALRRRLPVTRSKINW	20

target: ScBzz1-D1; test: as above
Summary of the method: as §1

Binder	SPOT peptide array binding signal intensity
ALRRRLPVTRSKINW	23

target: ScBzz1-D2; test: as above
Summary of the method: as §1

Binder	SPOT peptide array binding signal intensity
ALRRRLPVTRSKINW	27

target: ScCyk3; test: as above
Summary of the method: as §1

Binder	SPOT peptide array binding signal intensity
ALRRRLPVTRSKINW	160

target: ScFus1; test: as above
Summary of the method: as §1

Binder	SPOT peptide array binding signal intensity
ALRRRLPVTRSKINW	784

target: ScHof1; test: as above
Summary of the method: as §1

Binder	SPOT peptide array binding signal intensity
ALRRRLPVTRSKINW	2.5

target: ScHse1; test: as above
Summary of the method: as §1

Binder	SPOT peptide array binding signal intensity
ALRRRLPVTRSKINW	1800

target: ScLsb1; test: as above
Summary of the method: as §1

Binder	SPOT peptide array binding signal intensity
ALRRRLPVTRSKINW	26.8

target: ScLsb2; test: as above
Summary of the method: as §1

Binder	SPOT peptide array binding signal intensity
ALRRRLPVTRSKINW	15.5

target: ScLsb3; test: as above
Summary of the method: as §1

Binder	SPOT peptide array binding signal intensity
ALRRRLPVTRSKINW	658

target: ScLsb4; test: as above
Summary of the method: as §1

Binder	SPOT peptide array binding signal intensity
ALRRRLPVTRSKINW	25

target: ScMyo3; test: as above
Summary of the method: as §1

Binder	SPOT peptide array binding signal intensity
ALRRRLPVTRSKINW	3.5

target: ScMyo5; test: as above
Summary of the method: as §1

Binder	SPOT peptide array binding signal intensity
ALRRRLPVTRSKINW	3.5

target: ScNbp2; test: as above
Summary of the method: as §1

Binder	SPOT peptide array binding signal intensity
ALRRRLPVTRSKINW	616

target: ScPex13; test: as above
Summary of the method: as §1

Binder	SPOT peptide array binding signal intensity
ALRRRLPVTRSKINW	2.25

target: ScRvs167; test: as above
Summary of the method: as §1

Binder	SPOT peptide array binding signal intensity
ALRRRLPVTRSKINW	155

target: ScSho1; test: as above
Summary of the method: as §1

Binder	SPOT peptide array binding signal intensity
ALRRRLPVTRSKINW	1460

target: ScSla1-D1-D2; test: as above
Summary of the method: as §1

Binder	SPOT peptide array binding signal intensity
ALRRRLPVTRSKINW	713

target: ScSla1-D3; test: as above
Summary of the method: as §1

Binder	SPOT peptide array binding signal intensity
ALRRRLPVTRSKINW	23

target: SpAbp1-D1; test: as above
Summary of the method: as §1

Binder	SPOT peptide array binding signal intensity
ALRRRLPVTRSKINW	794

target: SpBbc1; test: as above
Summary of the method: as §1

Binder	SPOT peptide array binding signal intensity
ALRRRLPVTRSKINW	10

target: SpBzz1-D1; test: as above
Summary of the method: as §1

Binder	SPOT peptide array binding signal intensity
ALRRRLPVTRSKINW	381

target: SpBzz1-D2; test: as above
Summary of the method: as §1

Binder	SPOT peptide array binding signal intensity
ALRRRLPVTRSKINW	0.5
VRVKKRPLIRPLNSS	≤ 0

target: SpCyk3; test: as above
Summary of the method: as §1

Binder	SPOT peptide array binding signal intensity
ALRRRLPVTRSKINW	69.5
VRVKKRPLIRPLNSS	≤ 0

target: SpHof1; test: as above
Summary of the method: as §1

Binder	SPOT peptide array binding signal intensity
ALRRRLPVTRSKINW	357
VRVKKRPLIRPLNSS	188

target: SpHof1-2; test: as above
Summary of the method: as §1

Binder	SPOT peptide array binding signal intensity
ALRRRLPVTRSKINW	80.8
VRVKKRPLIRPLNSS	12.5

target: SpHof1-3; test: as above
Summary of the method: as §1

Binder	SPOT peptide array binding signal intensity
ALRRRLPVTRSKINW	790
VRVKKRPLIRPLNSS	373

target: SpHse1; test: as above
Summary of the method: as §1

Binder	SPOT peptide array binding signal intensity
ALRRRLPVTRSKINW	766
VRVKKRPLIRPLNSS	279

target: SpLsb1; test: as above
Summary of the method: as §1

Binder	SPOT peptide array binding signal intensity
ALRRRLPVTRSKINW	16.2
VRVKKRPLIRPLNSS	14.5

target: SpLsb4; test: as above
Summary of the method: as §1

Binder	SPOT peptide array binding signal intensity
ALRRRLPVTRSKINW	553
VRVKKRPLIRPLNSS	135

target: SpMyo1; test: as above
Summary of the method: as §1

Binder	SPOT peptide array binding signal intensity
ALRRRLPVTRSKINW	10.2
VRVKKRPLIRPLNSS	5.5

target: SpNbp2; test: as above
Summary of the method: as §1

Binder	SPOT peptide array binding signal intensity
ALRRRLPVTRSKINW	716
VRVKKRPLIRPLNSS	773

target: SpPex13; test: as above
Summary of the method: as §1

Binder	SPOT peptide array binding signal intensity
ALRRRLPVTRSKINW	23
VRVKKRPLIRPLNSS	17

target: SpRvs167; test: as above
Summary of the method: as §1

Binder	SPOT peptide array binding signal intensity
ALRRRLPVTRSKINW	72.5
VRVKKRPLIRPLNSS	3.67

target: SpSla1-D1-D2; test: as above
Summary of the method: as §1

Binder	SPOT peptide array binding signal intensity
ALRRRLPVTRSKINW	≤ 0
VRVKKRPLIRPLNSS	≤ 0

target: SpSla1-D3; test: as above
Summary of the method: as §1

Binder	SPOT peptide array binding signal intensity
ALRRRLPVTRSKINW	41.5
VRVKKRPLIRPLNSS	2
